From PubChem BioAssay
CIT2-GFP yeast: alters CIT2-GFP fluorescence in TOR pathway yeast screen; S. cerevisiae CIT2-GFP strain, flow cytometry, 3 h; 100 means same as DMSO wells; GFP response vs DMSO, % at 10 µM; 0.065% of 320,000 active;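 active means GFP response relative to DMSO above a set limit, near the screen mean plus 3 SD, cut at about 150% in these data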;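 further: ratio of well median GFP fluorescence to mean of DMSO wells on the plate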
AGP1-GFP MLPCN: modulators of TOR pathway AGP1-GFP in S. cerevisiae; S. cerevisiae AGP1-GFP multiplex flow cytometry, 3 h; GFP as percent of DMSO wells; GFP response vs DMSO, % at 10 µM; 0.02% of 320,000 active; AID 2066;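 active means GFP response relative to DMSO above a set limit, near screen average plus 3 SD, cut at about 150% in these data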;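 further: median GFP channel fluorescence of the gated AGP1 strain per well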
Pemphigus Ab inh: inhibitors of pemphigus antibody binding to human desmoglein-3; AID 588358; DSG3-coupled beads, scFv-anti-DSG3-GFP binding, flow cytometry; stronger effect = lower value; P32926; 0.48% of 310,000 active; binding (percent of control), % at 10 µM;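 active means binding more than 3 SD below its plate's average and above zero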;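 further: hits lower antibody fragment binding to DSG3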
MEP2-GFP yeast: modulators of TOR pathway MEP2-GFP in S. cerevisiae | S. cerevisiae MEP2-GFP strain, flow cytometry GFP, 3 h; 100% = DMSO control level | 0.51% of 330,000 active | AID 2016 | GFP response vs DMSO, % at 10 µM;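 active means GFP response versus DMSO above a set limit, roughly screen mean plus 3 SD, cut at about 180% in these data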;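 further: median GFP fluorescence of the barcode-gated MEP2-GFP cells per well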
RPL19A TOR yeast: yeast TOR pathway RPL19A-GFP modulation | 0.3% of 330,000 active | percent response vs DMSO, % at 10 µM | S. cerevisiae RPL19A-GFP strain, flow cytometry, 3 h; stronger effect = lower value;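 active means percent response vs DMSO below 50%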;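 further: median channel GFP fluorescence of the barcoded RPL19A-GFP strain; ratio of sample median GFP to plate DMSO average so 100% = DMSO; lower means less RPL19A-GFP as with rapamycin TOR inhibition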
LAP4 TOR yeast: modulators of TOR pathway LAP4-GFP in S. cerevisiae. AID 2023. 0.34% of 320,000 active. S. cerevisiae LAP4-GFP multiplex, flow cytometry GFP, 3 h; median GFP as percent of DMSO wells. GFP response vs DMSO, % at 10 µM;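 active means GFP response vs DMSO above a set limit, about the screen mean plus 3 SD, cut at about 150% in these data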
LAP4 cherry2: second confirmation of modulators of TOR reporter LAP4-GFP in yeast | shares compounds with LAP4 TOR yeast | S. cerevisiae LAP4-GFP strain, flow cytometry GFP, 3 h | GFP response vs DMSO, % at 10 µM | 20% of 590 active | AID 2621;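 active means GFP signal as percent of the solvent control above about 150%, meaning raised reporter expression, limit read from the data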;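 further: ratio of well median GFP fluorescence to plate DMSO mean so 100% = DMSO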
MEP2 cherry2: reconfirmed MEP2-GFP TOR pathway modulator in yeast. shares compounds with LAP4 TOR yeast. S. cerevisiae MEP2-GFP strain, flow cytometry GFP, 3 h. GFP response vs DMSO, % at 10 µM. 10% of 590 active. AID 2622;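 active means GFP signal above 150% of the solvent control wells, that is a rise of more than half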;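 further: median channel GFP fluorescence of all gated yeast cells per well; ratio of median GFP to plate DMSO average so 100% = DMSO level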
RPL19A-GFP pick2: yeast RPL19A-GFP TOR reporter modulation, second cherry pick. GFP response vs DMSO, % at 10 µM. S. cerevisiae RPL19A-GFP strain, flow cytometry GFP, 3 h; stronger effect = lower value; 100% means same as DMSO wells. 3% of 590 active. shares compounds with LAP4 TOR yeast;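 active means under 65% GFP response relative to DMSO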;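 further: median GFP channel fluorescence per well over the all cells gate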
CIT2 GFP CP2: reconfirmed modulator of CIT2-GFP TOR reporter in yeast; 8% of 590 active; shares compounds with LAP4 TOR yeast; GFP response vs DMSO, % at 10 µM; AID 2624; S. cerevisiae CIT2-GFP strain, flow cytometry GFP, 3 h; DMSO control wells read 100%;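 active means GFP response vs DMSO above about 150%, limit read from the data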;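 further: median green fluorescence per well over all gated yeast cells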
AGP1-GFP pick2: yeast AGP1-GFP TOR reporter modulation, second cherry pick; AID 2643; percent response vs DMSO, % at 10 µM; shares compounds with LAP4 TOR yeast; S. cerevisiae AGP1-GFP strain, flow cytometry GFP, 3 h; 590 tested, under 10 active;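 active means over 150 percent of DMSO response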;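 further: median GFP channel fluorescence over all cells without mother daughter split; sample median GFP divided by mean DMSO control so 100% equals DMSO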
s288c autofluor: counter-screen for compound autofluorescence in yeast s288c cells; S. cerevisiae s288c, 520 nm autofluorescence, flow cytometry, 3 h; stronger effect = higher value; zero means same as solvent-only cells; shares compounds with LAP4 TOR yeast; 610 tested, under 10 active; fluorescence change (kMESF span) at 33 µM; AID 2757;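 active means fluorescence span over the dose series, or activity score, above about 33, limit read from the data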
Starred values were filed as active, the others as inactive; · = no result shown; [ ] = another dose, or the depositor's remark. Rows were chosen to be rich in hits. Some 1.2% of all compounds tested hit in one or more screens of this group.

SMILES	CIT2-GFP yeast	AGP1-GFP MLPCN	Pemphigus Ab inh	MEP2-GFP yeast	RPL19A TOR yeast	LAP4 TOR yeast	LAP4 cherry2	MEP2 cherry2	RPL19A-GFP pick2	CIT2 GFP CP2	AGP1-GFP pick2	s288c autofluor
Cc1cc(NC(c2ccc(Cl)cc2)c2ccc3cccnc3c2O)no1 (configuration not stated)	79	92	105	101	95	151*	·	·	·	·	·	0
CC(C)(C)c1cc(C(c2cccnc2)N2CCN(CCO)CC2)cc(C(C)(C)C)c1O (configuration not stated)	95	83	128	99	89	161*	·	·	·	·	·	24
NC(=O)CC12CC3CC(C1)CC(CC(N)=O)(C3)C2	98	105	98	101	99	101	·	·	·	·	·	·
CC(C)c1cc(-c2cc(C(=O)Nc3ccccc3)on2)nc(NCC2CC2)n1	80	91	·	107	92	104	99	106	100	93	99	·
CCOc1ncccc1C(=O)OCc1c(F)cccc1Cl	92	96	104	95	94	95	·	·	·	·	·	·
S=c1[nH]nc(-c2ccco2)n1/N=C/c1ccc(Cl)cc1Cl	102	99	97	216*	101	120	102	100	99	99	94	·
O=C(NOC(=O)c1ccccc1)c1ccccc1	79	65	116	102	93	164*	·	·	·	·	·	2.3
CCOC(=O)c1c[nH]c2c(Cl)ccc(Cl)c2c1=O	97	95	·	93	96	101	·	·	·	·	·	·
O=C(O)c1cccc(CN2C(=O)S/C(=C/c3cccc([N+](=O)[O-])c3)C2=O)c1	82	22	91	156	53	103	98	100	103	103	99	·
COc1cc(OC)c(/C=N/NC(=O)c2ccncc2)cc1Br	101	103	105	104	106	98	·	·	·	·	·	·
Cc1nn(-c2ccccc2[N+](=O)[O-])c(=O)c2ccccc12	76	22	100	107	60	109	97	93	99	105	99	·
CCCn1c(SCC(=O)N2CCCCC2)nc2c1c(=O)n(C)c(=O)n2C	103	107	97	101	103	93	·	·	·	·	·	·
Cc1cc(=O)n2cccc(O)c2n1	95	86	95	87	90	74	·	·	·	·	·	·
COc1cc(S(=O)(=O)Nc2cccc3cn[nH]c23)c(OC)cc1C	167*	107	94	139	97	115	111	108	101	102	99	·
CC1=CC(=O)c2c(O)ccc(O)c2C1=O	100	101	·	139	96	195*	196*	276*	103	132	97	·
O=C(CC(=O)c1ccccc1[N+](=O)[O-])c1ccccc1	93	104	·	93	91	139	·	·	·	·	·	·
Clc1cc2cccnc2c2ncccc12	83	93	94	109	95	168*	131	108	95	95	89	·
